RGS8-Gao reg = RGS8-Galphao binding modulators, primary screen, biochemical, multiplexed bead flow cytometry; AID 1423, 2008; Guanine nucleotide-binding protein G(o) subunit alpha (Homo sapiens), P09471; response (percent of control binding), % at 10 µM; actives lie on both sides; 220,000 compounds, 0.34% hits; in the data active = response below about 60% or above about 140%; inactive = in between;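 note: Galphao activated as the GDP aluminium fluoride complex binding bead-coupled RGS8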
Target sequence (P09471 whole entry, looked up): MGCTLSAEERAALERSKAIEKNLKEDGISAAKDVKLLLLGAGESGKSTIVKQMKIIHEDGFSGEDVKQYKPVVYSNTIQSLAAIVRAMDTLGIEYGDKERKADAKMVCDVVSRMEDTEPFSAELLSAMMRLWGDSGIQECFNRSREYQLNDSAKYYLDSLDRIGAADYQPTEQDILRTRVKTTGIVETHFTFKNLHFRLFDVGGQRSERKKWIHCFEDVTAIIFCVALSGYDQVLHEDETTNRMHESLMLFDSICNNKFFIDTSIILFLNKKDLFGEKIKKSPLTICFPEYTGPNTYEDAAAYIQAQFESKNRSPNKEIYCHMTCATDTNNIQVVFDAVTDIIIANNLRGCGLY
Avidin fluor = green autofluorescence of compounds with avidin beads – biophysical, 488/530 nm, flow cytometry, artefact control, profiling panel. fluorescence (KMESF) at 10 µM. compound fluorescence 488/530 nm; stronger effect = higher value. 220,000 compounds, 0.38% hits; in the data active = fluorescence above about 47
RGS4-Gao reg = modulators of RGS4 binding to Galphao, primary screen, biochemical, multiplexed bead flow cytometry. Guanine nucleotide-binding protein G(o) subunit alpha (Homo sapiens), P09471. actives lie on both sides. binding response (% of control), % at 10 µM. 220,000 compounds, 0.33% hits. AID 1415, 2008; in the data active = binding response below about 49% or above about 150%; inactive = in between;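 note: fluorescent Galphao activated with aluminum fluoride binding bead-coupled RGS4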
RGS7-Gao = RGS7-Galphao binding modulators, primary screen, biochemical, multiplexed bead flow cytometry. Guanine nucleotide-binding protein G(o) subunit alpha (Homo sapiens), P09471. binding response (% of control), % at 10 µM. actives lie on both sides. 220,000 compounds, 0.35% hits. AID 1439, 2008; in the data active = binding response below about 49% or above about 150%; inconclusive = no clear call, values can overlap the other calls; inactive = in between;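 note: fluorescent Galphao held in activated GDP-AlF4 state binding bead-coupled RGS7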
RGS16-Gao = modulators of RGS16 binding to Galphao, primary screen, biochemical, human proteins, multiplexed bead flow cytometry. 220,000 compounds, 0.38% hits. Regulator of G-protein signaling 16 (Homo sapiens) + Guanine nucleotide-binding protein …. binding response (% of control), % at 10 µM. bead-based flow cytometry RGS16-Galphao binding, fluorescence; actives lie on both sides;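 note: Galphao activated by GDP with aluminum fluoride before binding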
Target sequence (O15492 whole entry, looked up): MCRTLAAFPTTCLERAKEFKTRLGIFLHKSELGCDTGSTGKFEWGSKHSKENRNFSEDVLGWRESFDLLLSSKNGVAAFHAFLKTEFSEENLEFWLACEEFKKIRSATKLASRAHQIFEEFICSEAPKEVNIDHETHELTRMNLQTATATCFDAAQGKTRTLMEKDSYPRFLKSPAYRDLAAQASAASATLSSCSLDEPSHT
Target sequence (P09471 whole entry, looked up): as the sequence (P09471 whole entry, looked up) above
GSH bead fluor = compound fluorescence on glutathione beads, profiling panel, artefact control, biophysical, 488/530 nm, flow cytometry | AID 1776, 2009 | GSH beads flow cytometry, compound fluorescence 488/530 nm; stronger effect = higher value | 190,000 compounds, 0.25% hits | fluorescence (KMESF) at 10 µM; in the data active = fluorescence above about 89;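 note: glutathione beads carrying GST-tagged Bcl family fusion proteins plus one bare bead set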
RGS4-Gao HTS = modulators of RGS–Galpha-o binding, primary screen, biochemical, multiplexed beads, flow cytometry, RGS4/7/8/16/19. shares compounds with RGS16-Gao. multiplexed bead flow cytometry. RGS4–Galpha-o binding response, % at 10 µM. 1,600 compounds, 99% hits. AID 1504, 2009;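 note: fluorescently labeled Galpha-o bound to GDP with aluminium fluoride binding biotinylated RGS beads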
Biotin-avidin = disruption of biotin probe capture by avidin, counter-screen for RGS protein interaction modulators, biochemical, flow cytometry, bead-based. 1,700 tested, under 10 active. streptavidin beads, fluorescein-biotin binding. shares compounds with RGS16-Gao. inhibition, % at 10 µM;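 active = inhibition above 50%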;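 note: median green fluorescence of gated singlet beads compared with DMSO control wells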
RGS8-Gao confirm = RGS8-Galphao binding modulators, confirmation, biochemical, multiplexed bead flow cytometry, single concentration; bead-based flow cytometry RGS8-Galphao binding, fluorescence; actives lie on both sides; binding response (% of control), % at 10 µM; 1,700 compounds, 3% hits; shares compounds with RGS16-Gao; in the data active = binding response below about 72% or above about 130%; inactive = in between;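 note: Galphao activated as GDP AlF4 complex before binding bead RGS8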
RGS7-Gao single = RGS7-Galphao binding modulators, confirmation, biochemical, multiplexed bead flow cytometry, single concentration | bead-based flow cytometry RGS7-Galphao binding; actives lie on both sides | response (percent of control binding), % at 10 µM | 1,700 compounds, 7.8% hits | AID 1837, 2009 | shares compounds with RGS16-Gao; in the data active = response below about 75% or above about 130%; inactive = in between;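 note: fluorescent Galphao activated with GDP and aluminum fluoride binding bead-coupled RGS7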
RGS16-Gao single = modulators of RGS16-Galphao protein binding, confirmation, biochemical, single concentration, multiplexed bead flow cytometry. 1,700 compounds, 4% hits. bead-based flow cytometry; actives lie on both sides. shares compounds with RGS16-Gao. response (% of control binding), % at 10 µM. AID 1838, 2009; in the data active = response below about 74% or above about 130%; inactive = in between;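 note: Galphao activated as the GDP aluminium fluoride complex binding bead-coupled RGS16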
RGS4-Gao single = modulators of RGS4-Galphao protein binding, confirmation, biochemical, single concentration, multiplexed bead flow cytometry. AID 1840, 2009. shares compounds with RGS16-Gao. binding response (% of control), % at 10 µM. actives lie on both sides. 1,700 compounds, 4% hits; in the data active = binding response below about 74% or above about 130%; inactive = in between
RGS19-Gao conf = regulators of RGS19-Galphao binding, confirmation, biochemical, single point, multiplexed bead flow cytometry; response (percent of control binding), % at 10 µM; shares compounds with RGS16-Gao; bead-based flow cytometry RGS19-Galphao binding; actives lie on both sides; 1,700 compounds, 5% hits; AID 1841, 2009; in the data active = response below about 50% or above about 160%; inactive = in between
Numbers stand for hits; - = inactive; ? = inconclusive; . = not tested or not shown; ! = repeats disagree; [ ] = dose if it differs, or a comment. An excerpt weighted towards active compounds, which were near 1.2% of everything screened. Unless noted, the rule behind the calls is not given here.

SMILES | RGS8-Gao reg | Avidin fluor | RGS4-Gao reg | RGS7-Gao | RGS16-Gao | GSH bead fluor | RGS4-Gao HTS | Biotin-avidin | RGS8-Gao confirm | RGS7-Gao single | RGS16-Gao single | RGS4-Gao single | RGS19-Gao conf
CCOC(=O)c1cc(OCC(=O)NC(C)C(C)C)cc(C(=O)OCC)c1 (configuration not stated) | 6.1 | - | -31 | -9.7 | -19 | - | . | - | - | - | - | - | -
CCN1c2cccc3cccc(c23)S1(=O)=O | - | - | 155[activator] | 155[activator] | - | - | . | - | - | - | - | - | -
N=C1c2ccccc2CN1NC(=O)c1cccc(S(=O)(=O)N2CCOCC2)c1 | - | - | - | - | 236[activator] | - | 116 | - | - | 165[activator] | 126[activator] | 127[activator] | 324[activator]
Cc1ccnc(NS(=O)(=O)c2cccc([N+](=O)[O-])c2)c1 | - | - | - | ? | - | . | . | . | . | . | . | . | .
NS(=O)(=O)c1ccc(NC(=O)COc2ccc(C(=O)c3ccc(F)cc3)cc2)cc1 | - | - | - | ? | - | . | . | . | . | . | . | . | .
O=C1NC(c2ccccc2)=C(c2ccccc2)C1=O | 140[activator] | - | - | - | - | - | 116 | - | - | - | - | - | -
CC1=CN2CC(O)CN=C2C=C1 (configuration not stated) | . | . | . | . | . | - | . | - | - | - | - | - | -
CCc1ccccc1NC(=O)c1ccc(CN2CCC(Cc3ccccc3)CC2)cc1 | - | - | - | - | - | - | . | . | . | . | . | . | .
O=C(NNC(=O)C1CC2CCC1C2)c1sc2ccccc2c1Cl (configuration not stated) | - | 94 | - | 166[activator] | - | - | 109 | - | - | - | - | - | -
Cc1nc(NCc2ccco2)c2c(C)c(C)sc2n1 | - | - | - | - | - | - | . | . | . | . | . | . | .
CCn1cc(CCC(=O)O)c(C)n1 | 145.5[activator] | - | - | - | - | - | 141.6 | - | - | - | - | - | -
CCOC(=O)N1CCN(C(=O)CCCn2c(=S)[nH]c3ccccc3c2=O)CC1 | . | . | . | . | . | - | . | - | - | - | - | - | -
COc1ccc(NC(=O)COC(C)=O)cc1Cl | - | - | - | - | - | - | . | . | . | . | . | . | .
CCc1ccc2c(COC(=O)c3n[nH]c4ccccc34)cc(=O)oc2c1 | 143[activator] | - | - | - | - | - | 120 | - | - | - | - | - | -
O=S(=O)(CCc1ccccc1)N1CCOCC1 | - | - | 48 | - | - | - | . | - | - | - | - | - | -
CCCC1(C(=O)OCC)NC(c2ccco2)C2C(=O)N(C)C(=O)C21 (configuration not stated) | - | - | - | - | - | - | . | . | . | . | . | . | .
Cc1ccc(C(C)NC(=O)C2CCCO2)cc1C (configuration not stated) | . | . | . | . | . | - | . | - | - | - | - | - | -
O=S(=O)(N1CCCCC1)N1CCN(c2ccccc2F)CC1 | - | 70 | - | 156[activator] | - | - | 105 | - | - | - | - | - | -
Cc1[nH]c2ccccc2c1SCC(=O)O | - | - | - | - | - | - | . | . | . | . | . | . | .
COc1ccccc1Nc1nc(N)nc(CN2CCC(C)CC2)n1 | - | - | - | - | - | - | . | . | . | . | . | . | .
O=C(COc1ccccc1)Nn1c(-c2ccccc2)nc2ccccc2c1=O | - | - | - | - | - | - | . | . | . | . | . | . | .
COC(=O)Cn1nc(-c2ccc(C)cc2)c2ccccc2c1=O | - | - | - | - | - | - | . | . | . | . | . | . | .
O=C(Nc1ccccc1)N1CCCN(c2ccc(C(F)(F)F)cc2[N+](=O)[O-])CC1 | 41 | - | 23 | ? | 21 | . | . | - | - | - | - | - | -
Cc1ccc(S(=O)(=O)NC(=O)NCc2ccccc2)cc1 | - | - | - | - | - | - | . | . | . | . | . | . | .
CCOc1ccc(NC(=O)N(C2CCCC2)C2CCN(C(C)=O)CC2)cc1 | - | - | - | - | - | - | . | . | . | . | . | . | .
COc1ccc(OC)c2sc(NC(=O)C3=COCCO3)nc12 | - | - | - | - | - | - | . | . | . | . | . | . | .
CC1=NN(C(C#N)c2ccc(F)cc2)C(C)(C)C1 (configuration not stated) | 57.9 | - | 49.8 | 43.6 | - | - | . | - | - | - | - | - | -
COc1ccc(O)c(C(=O)c2coc(=N)c(C(=O)Nc3ccc(SC(F)F)cc3)c2)c1 | - | - | - | - | - | - | . | . | . | . | . | . | .
CC(C)Oc1ccc(Cc2cnc(N)nc2N)cc1 | 163.2[activator] | - | - | - | - | - | 136.6 | - | - | - | - | - | -
